# Assay results taken from PMC7862700, “An all-to-all approach to the identification of sequence-specific readers for epigenetic DNA modifications on cytosine”.
# How the values were obtained:
# Test in all cases: DAPPL (digital affinity profiling via proximity ligation, sequencing); 10 mM Tris-HCl pH 7.5, 50 mM NaCl, 1 mM DTT, 4% glycerol, room temperature, 30 min; GST-TFs on glutathione beads, 16-mer random dsDNA library, 0.1% formaldehyde crosslink after washing; high values mean tight binding
# FEV = biological target: T1, FEV (Homo sapiens, UniProt Q99581 1-238); conditions: protein: recombinant; tags: N-terminal GST; dsDNA, one strand shown
# T1 sequence: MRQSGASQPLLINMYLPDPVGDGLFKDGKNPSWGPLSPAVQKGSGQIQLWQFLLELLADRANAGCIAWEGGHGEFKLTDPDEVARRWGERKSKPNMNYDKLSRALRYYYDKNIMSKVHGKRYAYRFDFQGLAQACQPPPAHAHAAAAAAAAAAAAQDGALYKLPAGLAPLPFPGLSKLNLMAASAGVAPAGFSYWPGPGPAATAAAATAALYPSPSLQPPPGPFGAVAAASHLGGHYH
# How it was run: (§1)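 Human transcription factors fused to GST were expressed in yeast, captured on glutathione beads, given DNA barcodes and pooled with a GST-only negative control. Pools were incubated with 200 nmole of a 16-mer random double-stranded DNA library in Tris/NaCl/DTT/glycerol buffer at room temperature for 30 min. They were then washed, crosslinked with 0.1% formaldehyde, proximity-ligated (BsaI/T4 ligase, 1 h, 37 °C), PCR-amplified and sequenced on an Illumina NextSeq500. Binding signal is each 6-mer's read frequency for a factor divided by its frequency for the GST control.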
# ETV5 = ETV5 (Homo sapiens, UniProt P41161 1-510); conditions: protein: recombinant; tags: N-terminal GST; dsDNA, one strand shown
# How it was run: as §1
# HSF1 = HSF1 (Homo sapiens, UniProt Q00613 1-529); conditions: protein: recombinant; tags: N-terminal GST; chain copies: 3; dsDNA, one strand shown
# How it was run: as §1
# SPIC = biological target: T2, SPIC (Homo sapiens, UniProt Q8N5J4 1-248); conditions: protein: recombinant; tags: N-terminal GST; dsDNA, one strand shown
# T2 sequence: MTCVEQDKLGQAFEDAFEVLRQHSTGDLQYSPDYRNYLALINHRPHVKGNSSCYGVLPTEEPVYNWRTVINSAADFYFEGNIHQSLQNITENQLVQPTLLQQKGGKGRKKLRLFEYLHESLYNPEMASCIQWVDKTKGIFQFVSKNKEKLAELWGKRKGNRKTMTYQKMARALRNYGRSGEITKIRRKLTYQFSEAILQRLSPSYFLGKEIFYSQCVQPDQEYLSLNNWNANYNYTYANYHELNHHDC
# How it was run: as §1
# ELF4 = ELF4 (Homo sapiens, UniProt Q99607 1-663); conditions: protein: recombinant; tags: N-terminal GST; dsDNA, one strand shown
# How it was run: as §1
# ELK4 = biological target: T3, ELK4 (Homo sapiens, UniProt P28324-2 1-405); conditions: protein: recombinant; tags: N-terminal GST; dsDNA, one strand shown
# T3 sequence: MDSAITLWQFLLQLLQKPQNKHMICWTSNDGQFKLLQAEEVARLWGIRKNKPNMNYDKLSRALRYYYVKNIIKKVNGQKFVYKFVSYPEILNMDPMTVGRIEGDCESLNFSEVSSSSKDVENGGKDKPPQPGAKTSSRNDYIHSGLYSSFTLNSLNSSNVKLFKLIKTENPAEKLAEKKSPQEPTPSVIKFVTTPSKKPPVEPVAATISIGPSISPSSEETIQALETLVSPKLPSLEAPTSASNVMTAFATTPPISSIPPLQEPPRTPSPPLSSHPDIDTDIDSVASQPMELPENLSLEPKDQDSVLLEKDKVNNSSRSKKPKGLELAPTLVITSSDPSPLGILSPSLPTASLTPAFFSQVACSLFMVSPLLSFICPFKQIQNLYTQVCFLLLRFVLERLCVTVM
# How it was run: as §1
# ETV2 = biological target: T4, ETV2 (Homo sapiens, UniProt O00321 1-342); conditions: protein: recombinant; tags: N-terminal GST; dsDNA, one strand shown
# T4 sequence: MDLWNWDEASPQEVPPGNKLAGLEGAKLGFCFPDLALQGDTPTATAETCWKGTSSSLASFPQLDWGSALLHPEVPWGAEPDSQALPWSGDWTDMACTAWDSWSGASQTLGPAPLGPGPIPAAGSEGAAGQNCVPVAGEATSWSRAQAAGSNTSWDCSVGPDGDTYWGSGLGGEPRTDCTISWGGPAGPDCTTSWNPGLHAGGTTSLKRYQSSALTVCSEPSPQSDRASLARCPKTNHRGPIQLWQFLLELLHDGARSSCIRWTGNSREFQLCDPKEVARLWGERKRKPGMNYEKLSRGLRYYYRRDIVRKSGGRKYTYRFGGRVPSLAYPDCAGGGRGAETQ
# How it was run: as §1
# ELF3 = biological target: T5, ELF3 (Homo sapiens, UniProt P78545 1-371); conditions: protein: recombinant; tags: N-terminal GST; dsDNA, one strand shown
# T5 sequence: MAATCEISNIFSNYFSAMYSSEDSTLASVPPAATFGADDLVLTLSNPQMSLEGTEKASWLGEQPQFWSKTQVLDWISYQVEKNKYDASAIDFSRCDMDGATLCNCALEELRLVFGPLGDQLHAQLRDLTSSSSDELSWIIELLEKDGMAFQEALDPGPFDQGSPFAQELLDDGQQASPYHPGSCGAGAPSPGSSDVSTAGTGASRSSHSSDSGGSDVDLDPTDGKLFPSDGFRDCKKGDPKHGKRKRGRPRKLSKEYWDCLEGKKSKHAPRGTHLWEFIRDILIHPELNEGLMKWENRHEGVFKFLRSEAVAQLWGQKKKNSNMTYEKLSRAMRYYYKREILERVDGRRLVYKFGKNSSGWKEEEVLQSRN
# How it was run: as §1
# CRX = CRX (Homo sapiens, UniProt O43186 1-299); conditions: protein: recombinant; tags: N-terminal GST; dsDNA, one strand shown
# How it was run: as §1
# ETV1 = ETV1 (Homo sapiens, UniProt P50549 1-477); conditions: protein: recombinant; tags: N-terminal GST; dsDNA, one strand shown
# How it was run: as §1
# ERF = biological target: T6, ERF (Homo sapiens, UniProt P50548 1-548); conditions: protein: recombinant; tags: N-terminal GST; dsDNA, one strand shown
# T6 sequence: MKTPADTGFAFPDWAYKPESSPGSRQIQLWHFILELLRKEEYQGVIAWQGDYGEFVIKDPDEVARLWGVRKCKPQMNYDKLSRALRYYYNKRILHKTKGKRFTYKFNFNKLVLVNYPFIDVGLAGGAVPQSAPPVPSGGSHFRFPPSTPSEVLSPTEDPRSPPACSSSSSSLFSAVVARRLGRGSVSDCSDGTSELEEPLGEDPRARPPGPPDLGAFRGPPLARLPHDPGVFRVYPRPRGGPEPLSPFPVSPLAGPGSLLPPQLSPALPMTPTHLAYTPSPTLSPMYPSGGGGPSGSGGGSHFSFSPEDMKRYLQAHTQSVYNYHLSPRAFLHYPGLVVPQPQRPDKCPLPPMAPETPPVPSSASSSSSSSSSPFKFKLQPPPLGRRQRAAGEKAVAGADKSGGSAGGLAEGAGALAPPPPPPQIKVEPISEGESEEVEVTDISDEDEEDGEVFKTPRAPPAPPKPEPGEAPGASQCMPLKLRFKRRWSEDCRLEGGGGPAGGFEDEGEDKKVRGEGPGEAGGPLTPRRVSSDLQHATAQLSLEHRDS
# How it was run: as §1
# ETV3L = biological target: T7, ETV3L (Homo sapiens, UniProt Q6ZN32 1-361); conditions: protein: recombinant; tags: N-terminal GST; dsDNA, one strand shown
# T7 sequence: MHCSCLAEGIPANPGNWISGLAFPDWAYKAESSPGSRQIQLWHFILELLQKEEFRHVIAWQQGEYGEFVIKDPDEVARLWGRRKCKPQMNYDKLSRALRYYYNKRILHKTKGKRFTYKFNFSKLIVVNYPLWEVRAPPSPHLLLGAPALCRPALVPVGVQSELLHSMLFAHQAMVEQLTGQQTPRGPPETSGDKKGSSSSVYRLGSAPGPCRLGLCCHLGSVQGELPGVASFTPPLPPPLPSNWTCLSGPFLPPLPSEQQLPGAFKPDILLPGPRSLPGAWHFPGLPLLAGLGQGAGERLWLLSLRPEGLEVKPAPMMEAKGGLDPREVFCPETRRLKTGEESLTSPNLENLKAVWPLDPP
# How it was run: as §1
# ETS2 = biological target: T8, ETS2 (Homo sapiens, UniProt P15036 1-469); conditions: protein: recombinant; tags: N-terminal GST; dsDNA, one strand shown
# T8 sequence: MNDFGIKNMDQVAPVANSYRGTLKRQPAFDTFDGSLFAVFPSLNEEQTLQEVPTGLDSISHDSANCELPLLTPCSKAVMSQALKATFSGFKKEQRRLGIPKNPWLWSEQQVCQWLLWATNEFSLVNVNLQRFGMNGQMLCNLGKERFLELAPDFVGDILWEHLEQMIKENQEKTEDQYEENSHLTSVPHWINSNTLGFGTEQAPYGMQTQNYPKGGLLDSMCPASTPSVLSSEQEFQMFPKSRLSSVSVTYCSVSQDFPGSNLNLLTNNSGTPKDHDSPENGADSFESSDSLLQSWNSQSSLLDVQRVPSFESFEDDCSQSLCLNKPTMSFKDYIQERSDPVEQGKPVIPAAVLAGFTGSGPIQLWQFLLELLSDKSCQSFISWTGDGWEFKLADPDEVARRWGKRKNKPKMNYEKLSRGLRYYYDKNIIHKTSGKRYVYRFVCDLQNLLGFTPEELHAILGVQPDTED
# How it was run: as §1
# SPDEF = biological target: T9, SPDEF (Homo sapiens, UniProt O95238 1-335); conditions: protein: recombinant; tags: N-terminal GST; dsDNA, one strand shown
# T9 sequence: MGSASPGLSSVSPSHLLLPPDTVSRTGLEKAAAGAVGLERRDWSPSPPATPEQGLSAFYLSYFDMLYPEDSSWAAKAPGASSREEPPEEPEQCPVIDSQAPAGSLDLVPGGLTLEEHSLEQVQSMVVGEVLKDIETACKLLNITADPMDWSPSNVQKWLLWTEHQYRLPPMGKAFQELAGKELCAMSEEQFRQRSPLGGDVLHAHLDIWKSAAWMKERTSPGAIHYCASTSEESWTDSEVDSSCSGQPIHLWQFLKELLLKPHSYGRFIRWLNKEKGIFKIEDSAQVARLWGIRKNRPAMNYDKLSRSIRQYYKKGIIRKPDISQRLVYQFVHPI
# How it was run: as §1
# ETV7 = biological target: T10, ETV7 (Homo sapiens, UniProt Q9Y603 1-341); conditions: protein: recombinant; tags: N-terminal GST; dsDNA, one strand shown
# T10 sequence: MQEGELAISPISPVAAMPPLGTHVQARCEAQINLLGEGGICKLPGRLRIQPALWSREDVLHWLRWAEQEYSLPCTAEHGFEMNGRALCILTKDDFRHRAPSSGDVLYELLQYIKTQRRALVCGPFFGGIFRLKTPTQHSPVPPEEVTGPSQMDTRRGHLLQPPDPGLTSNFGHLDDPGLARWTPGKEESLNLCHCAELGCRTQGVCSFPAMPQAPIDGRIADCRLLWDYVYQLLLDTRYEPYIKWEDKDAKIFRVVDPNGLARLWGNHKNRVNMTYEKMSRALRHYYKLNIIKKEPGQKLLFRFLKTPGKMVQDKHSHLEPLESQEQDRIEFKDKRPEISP
# How it was run: as §1
# ELF5 = biological target: T11, ELF5 (Homo sapiens, UniProt Q9UKW6-2 1-255); conditions: protein: recombinant; tags: N-terminal GST; dsDNA, one strand shown
# T11 sequence: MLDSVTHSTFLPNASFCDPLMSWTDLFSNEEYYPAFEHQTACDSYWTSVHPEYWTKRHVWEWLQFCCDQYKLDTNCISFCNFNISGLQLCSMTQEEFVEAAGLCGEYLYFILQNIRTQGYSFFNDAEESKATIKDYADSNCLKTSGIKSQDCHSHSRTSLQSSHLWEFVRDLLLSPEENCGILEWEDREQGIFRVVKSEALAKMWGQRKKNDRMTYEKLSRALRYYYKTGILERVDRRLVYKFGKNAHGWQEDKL
# How it was run: as §1
# ETV3 = biological target: T12, ETV3 (Homo sapiens, UniProt P41162-2 1-143); conditions: protein: recombinant; tags: N-terminal GST; dsDNA, one strand shown
# T12 sequence: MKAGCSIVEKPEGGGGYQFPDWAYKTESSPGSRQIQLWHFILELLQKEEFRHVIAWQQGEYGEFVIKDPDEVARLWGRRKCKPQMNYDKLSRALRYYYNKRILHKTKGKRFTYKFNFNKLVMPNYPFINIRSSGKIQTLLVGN
# How it was run: as §1
# ETV6 = ETV6 (Homo sapiens, UniProt P41212 1-452); conditions: protein: recombinant; tags: N-terminal GST; dsDNA, one strand shown
# How it was run: as §1
# Chain of ELF4 (Q99607 whole entry): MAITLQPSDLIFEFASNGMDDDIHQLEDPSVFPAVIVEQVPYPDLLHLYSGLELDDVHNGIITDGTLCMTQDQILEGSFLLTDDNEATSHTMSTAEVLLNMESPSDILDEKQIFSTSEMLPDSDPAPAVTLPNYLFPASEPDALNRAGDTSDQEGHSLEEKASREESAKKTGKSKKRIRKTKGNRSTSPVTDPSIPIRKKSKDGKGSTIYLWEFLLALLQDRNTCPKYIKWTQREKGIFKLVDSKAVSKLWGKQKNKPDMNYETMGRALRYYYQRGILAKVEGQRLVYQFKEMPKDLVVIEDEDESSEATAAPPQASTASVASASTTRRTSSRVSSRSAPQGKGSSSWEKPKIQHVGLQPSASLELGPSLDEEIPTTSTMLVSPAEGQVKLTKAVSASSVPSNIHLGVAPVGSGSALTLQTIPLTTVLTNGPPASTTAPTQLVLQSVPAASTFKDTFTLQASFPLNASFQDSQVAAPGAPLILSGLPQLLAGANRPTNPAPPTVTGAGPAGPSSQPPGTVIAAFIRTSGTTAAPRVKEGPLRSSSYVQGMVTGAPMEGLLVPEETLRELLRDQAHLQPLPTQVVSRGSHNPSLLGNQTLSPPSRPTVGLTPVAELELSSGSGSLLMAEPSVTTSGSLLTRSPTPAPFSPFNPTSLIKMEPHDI
# Chain of CRX (O43186 whole entry): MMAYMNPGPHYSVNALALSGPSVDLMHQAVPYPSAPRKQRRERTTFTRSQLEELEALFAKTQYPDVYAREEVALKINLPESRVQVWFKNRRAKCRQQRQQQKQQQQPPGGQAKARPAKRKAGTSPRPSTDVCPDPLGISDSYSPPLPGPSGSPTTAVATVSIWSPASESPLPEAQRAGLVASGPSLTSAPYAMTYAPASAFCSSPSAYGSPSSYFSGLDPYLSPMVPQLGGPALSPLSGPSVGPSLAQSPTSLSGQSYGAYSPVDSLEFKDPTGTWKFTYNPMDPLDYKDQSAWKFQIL
# Chain of HSF1 (Q00613 whole entry): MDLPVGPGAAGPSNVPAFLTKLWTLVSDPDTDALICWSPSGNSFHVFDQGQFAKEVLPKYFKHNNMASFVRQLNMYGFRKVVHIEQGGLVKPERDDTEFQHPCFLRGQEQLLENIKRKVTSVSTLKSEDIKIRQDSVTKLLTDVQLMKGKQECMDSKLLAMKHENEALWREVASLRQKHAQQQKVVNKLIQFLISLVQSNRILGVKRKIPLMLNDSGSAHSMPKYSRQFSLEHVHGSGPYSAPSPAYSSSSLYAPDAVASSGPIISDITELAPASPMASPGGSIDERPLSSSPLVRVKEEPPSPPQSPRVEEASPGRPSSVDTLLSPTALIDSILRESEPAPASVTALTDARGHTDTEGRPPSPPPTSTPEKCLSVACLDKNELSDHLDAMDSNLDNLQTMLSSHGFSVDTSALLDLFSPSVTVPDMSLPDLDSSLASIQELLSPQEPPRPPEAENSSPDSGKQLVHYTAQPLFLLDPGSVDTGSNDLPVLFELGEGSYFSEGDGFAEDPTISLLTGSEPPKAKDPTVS
# Chain of ETV1 (P50549 whole entry): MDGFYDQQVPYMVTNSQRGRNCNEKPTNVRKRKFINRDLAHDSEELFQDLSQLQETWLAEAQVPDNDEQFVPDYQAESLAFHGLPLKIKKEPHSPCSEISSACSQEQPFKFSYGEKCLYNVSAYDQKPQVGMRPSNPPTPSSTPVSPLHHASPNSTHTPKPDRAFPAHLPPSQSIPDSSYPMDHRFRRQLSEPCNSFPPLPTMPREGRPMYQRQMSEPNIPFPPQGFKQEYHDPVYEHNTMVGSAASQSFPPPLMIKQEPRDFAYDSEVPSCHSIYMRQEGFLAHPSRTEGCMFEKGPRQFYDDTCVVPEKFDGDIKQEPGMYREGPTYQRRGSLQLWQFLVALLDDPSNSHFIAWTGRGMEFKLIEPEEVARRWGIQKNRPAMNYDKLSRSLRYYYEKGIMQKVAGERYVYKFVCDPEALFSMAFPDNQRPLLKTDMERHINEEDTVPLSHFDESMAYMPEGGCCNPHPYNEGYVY
# Chain of ETV6 (P41212 whole entry): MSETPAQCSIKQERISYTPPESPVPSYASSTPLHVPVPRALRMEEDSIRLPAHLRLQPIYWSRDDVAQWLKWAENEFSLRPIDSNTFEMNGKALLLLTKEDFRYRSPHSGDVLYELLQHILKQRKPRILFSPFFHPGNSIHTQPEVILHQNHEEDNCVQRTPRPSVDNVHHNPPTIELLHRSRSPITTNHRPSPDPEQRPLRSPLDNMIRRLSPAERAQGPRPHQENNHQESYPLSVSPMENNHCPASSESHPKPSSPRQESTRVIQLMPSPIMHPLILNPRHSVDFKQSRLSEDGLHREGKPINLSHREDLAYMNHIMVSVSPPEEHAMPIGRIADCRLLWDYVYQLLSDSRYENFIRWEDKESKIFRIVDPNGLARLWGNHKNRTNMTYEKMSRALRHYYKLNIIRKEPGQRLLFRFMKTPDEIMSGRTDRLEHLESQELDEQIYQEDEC
# Chain of ETV5 (P41161 whole entry): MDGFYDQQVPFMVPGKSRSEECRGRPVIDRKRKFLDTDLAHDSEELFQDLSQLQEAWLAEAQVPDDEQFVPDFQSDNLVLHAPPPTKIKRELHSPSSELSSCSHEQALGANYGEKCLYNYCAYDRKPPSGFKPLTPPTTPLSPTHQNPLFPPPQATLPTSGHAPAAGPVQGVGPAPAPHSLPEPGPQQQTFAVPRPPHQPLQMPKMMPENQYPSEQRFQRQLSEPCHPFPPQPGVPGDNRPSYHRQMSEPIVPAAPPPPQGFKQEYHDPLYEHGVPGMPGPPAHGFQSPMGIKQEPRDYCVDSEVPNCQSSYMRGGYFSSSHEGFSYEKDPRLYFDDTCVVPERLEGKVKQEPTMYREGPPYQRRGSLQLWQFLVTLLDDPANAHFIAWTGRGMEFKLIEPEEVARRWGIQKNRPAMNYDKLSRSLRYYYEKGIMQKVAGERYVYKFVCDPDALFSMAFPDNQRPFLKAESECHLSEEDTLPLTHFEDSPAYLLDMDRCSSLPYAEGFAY
sequence,measurement,setting,value
CTCGAC,binding signal,FEV,"1.41 fold enrichment (6-mer frequency, TF over GST control)"
same,binding signal,ETV5,"1.47 fold enrichment (6-mer frequency, TF over GST control)"
same,binding signal,HSF1,"1.77 fold enrichment (6-mer frequency, TF over GST control)"
same,binding signal,SPIC,"1.58 fold enrichment (6-mer frequency, TF over GST control)"
same,binding signal,ELF4,"1.58 fold enrichment (6-mer frequency, TF over GST control)"
same,binding signal,ELK4,"1.49 fold enrichment (6-mer frequency, TF over GST control)"
same,binding signal,ETV2,"1.39 fold enrichment (6-mer frequency, TF over GST control)"
same,binding signal,ELF3,"1.31 fold enrichment (6-mer frequency, TF over GST control)"
same,binding signal,CRX,"1.32 fold enrichment (6-mer frequency, TF over GST control)"
same,binding signal,ETV1,"1.58 fold enrichment (6-mer frequency, TF over GST control)"
same,binding signal,ERF,"1.48 fold enrichment (6-mer frequency, TF over GST control)"
same,binding signal,ETV3L,"1.37 fold enrichment (6-mer frequency, TF over GST control)"
same,binding signal,ETS2,"1.45 fold enrichment (6-mer frequency, TF over GST control)"
same,binding signal,SPDEF,"1.42 fold enrichment (6-mer frequency, TF over GST control)"
same,binding signal,ETV7,"1.37 fold enrichment (6-mer frequency, TF over GST control)"
same,binding signal,ELF5,"1.38 fold enrichment (6-mer frequency, TF over GST control)"
same,binding signal,ETV3,"1.45 fold enrichment (6-mer frequency, TF over GST control)"
same,binding signal,ETV6,"1.63 fold enrichment (6-mer frequency, TF over GST control)"
